Test results: the supplement of paper PMC8728848
Only a selection was taken, and the strongest signals are over-represented in it overall.

Legend:
Test in all cases: glycan array binding signal (z-score within array); higher = stronger binding
Settings in all cases: glycan notation: IUPAC condensed, linker removed
[1] = target: Fuc(a1-2)Gal(b1-3)GlcNAc6S
Procedure, shortened: (§1)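 Glycan array data were curated from 3228 arrays in the Consortium for Functional Glycomics database and kept only where the protein sequence was available. Glycan names were converted to IUPAC-condensed notation, and columns mapping to the same glycan were averaged. The binding signal is a within-array Z-score, averaged across arrays of the same protein sequence at different concentrations or buffers and across linkers. Negative Z-scores can be read as non-binding.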

[2] = target: Fuc(a1-2)Gal(b1-3)[Fuc(a1-4)]GlcNAc(b1-3)[Fuc(a1-3)[Gal(b1-4)]GlcNAc(b1-6)]Gal(b1-4)Glc
Procedure, shortened: as §1

[3] = target: Fuc(a1-2)Gal(b1-4)GlcNAc(b1-6)GalNAc
Procedure, shortened: as §1

[4] = target: Fuc(a1-2)Gal(b1-4)[Fuc(a1-3)]GlcNAc
Procedure, shortened: as §1

[5] = target: Fuc(a1-2)[Gal(a1-3)]Gal(b1-3)GlcNAc
Procedure, shortened: as §1

[6] = target: Fuc(a1-2)[Gal(a1-3)]Gal(b1-3)GlcNAc(b1-3)GalNAc
Procedure, shortened: as §1

[7] = target: Fuc(a1-2)[Gal(a1-3)]Gal(b1-4)GlcNAc
Procedure, shortened: as §1

[8] = target: Fuc(a1-2)[GalNAc(a1-3)]Gal(b1-4)GlcNAc(b1-2)Man
Procedure, shortened: as §1

[9] = target: Fuc(a1-2)[GalNAc(a1-3)]Gal(b1-4)GlcNAc(b1-3)GalNAc
Procedure, shortened: as §1

[10] = target: Fuc(a1-2)[GalNAc(a1-3)]Gal(b1-4)GlcNAc(b1-6)GalNAc
Procedure, shortened: as §1

[11] = target: Fuc(a1-2)[GalNAc(b1-3)]Gal
Procedure, shortened: as §1

[12] = target: Fuc(a1-3)[Gal(b1-4)]GlcNAc(b1-2)Man
Procedure, shortened: as §1

[13] = target: Gal(a1-3)Gal(b1-3)GlcNAc
Procedure, shortened: as §1

[14] = target: Gal(a1-3)Gal(b1-3)GlcNAc(b1-2)Man(a1-3)[Gal(a1-3)Gal(b1-3)GlcNAc(b1-2)Man(a1-6)]Man(b1-4)GlcNAc(b1-4)GlcNAc
Procedure, shortened: as §1

[15] = target: Gal(a1-3)Gal(b1-4)GlcNAc(b1-6)GalNAc
Procedure, shortened: as §1

[16] = target: Gal(b1-3)GlcNAc(a1-6)Gal(b1-4)GlcNAc
Procedure, shortened: as §1

[17] = target: Gal(b1-3)GlcNAc(b1-3)Gal(b1-4)Glc
Procedure, shortened: as §1

[18] = target: Gal(b1-3)GlcNAc(b1-6)GalNAc
Procedure, shortened: as §1

[19] = target: Gal(b1-3)[Fuc(a1-4)]GlcNAc(b1-3)Gal(b1-3)[Fuc(a1-4)]GlcNAc
Procedure, shortened: as §1

[20] = target: Gal(b1-3)[Neu5Ac(a2-6)]GlcNAc(b1-4)Gal(b1-4)Glc
Procedure, shortened: as §1

[21] = target: Gal(b1-4)GalNAc(b1-3)[Fuc(a1-2)]Gal(b1-4)GlcNAc
Procedure, shortened: as §1

[22] = target: Gal(b1-4)GlcNAc(b1-2)[Gal(b1-4)GlcNAc(b1-6)]Man(a1-6)[GlcNAc(b1-4)][Gal(b1-4)GlcNAc(b1-2)[Gal(b1-4)GlcNAc(b1-4)]Man(a1-3)]Man(b1-4)GlcNAc(b1-4)[Fuc(a1-6)]GlcNAc
Procedure, shortened: as §1

[23] = target: Gal(b1-4)GlcNAc(b1-3)Gal(b1-4)GlcNAc(b1-2)Man(a1-3)[Gal(b1-4)GlcNAc(b1-3)Gal(b1-4)GlcNAc(b1-2)Man(a1-6)]Man(b1-4)GlcNAc(b1-4)GlcNAc
Procedure, shortened: as §1

[24] = target: Gal3S(b1-4)Glc
Procedure, shortened: as §1

[25] = target: Gal3S(b1-4)[Fuc(a1-3)]GlcNAc6S
Procedure, shortened: as §1

[26] = target: Gal6S(b1-4)GlcNAc6S
Procedure, shortened: as §1

[27] = target: GalNAc(a1-3)Gal
Procedure, shortened: as §1

[28] = target: GalNAc(b1-3)Gal
Procedure, shortened: as §1

[29] = target: GalNAc(b1-3)Gal(a1-4)Gal(b1-4)GlcNAc
Procedure, shortened: as §1

[30] = target: GalNAc(b1-3)Gal(a1-4)Gal(b1-4)GlcNAc(b1-3)Gal(b1-4)Glc
Procedure, shortened: as §1

[31] = target: GalNAc(b1-3)Gal(a1-6)Gal(b1-4)Glc
Procedure, shortened: as §1

[32] = target: GalNAc3S(b1-4)GlcNAc
Procedure, shortened: as §1

[33] = target: GlcNAc(a1-4)Gal(b1-3)GlcNAc
Procedure, shortened: as §1

[34] = target: GlcNAc(a1-4)Gal(b1-4)GlcNAc(b1-3)Gal(b1-4)GlcNAc
Procedure, shortened: as §1

[35] = target: GlcNAc(b1-2)Man(a1-3)[GlcNAc(b1-2)Man(a1-6)]Man(b1-4)GlcNAc(b1-4)GlcNAc
Procedure, shortened: as §1

[36] = target: GlcNAc(b1-3)Gal
Procedure, shortened: as §1

[37] = target: GlcNAc(b1-6)GalNAc
Procedure, shortened: as §1

[38] = target: Man(a1-2)Man(a1-3)[Man(a1-2)Man(a1-6)]Man(a1-6)[Man(a1-2)Man(a1-2)Man(a1-3)]Man
Procedure, shortened: as §1

[39] = target: Man(a1-3)[Man(a1-6)]Man(a1-6)[Man(a1-3)]Man(b1-4)GlcNAc(b1-4)GlcNAc
Procedure, shortened: as §1

[40] = target: Neu5Ac(a2-3)Gal(b1-3)GalNAc(b1-3)Gal(a1-4)Gal(b1-4)Glc
Procedure, shortened: as §1

[41] = target: Neu5Ac(a2-3)Gal(b1-3)[Fuc(a1-4)]GlcNAc(b1-3)Gal(b1-3)[Fuc(a1-4)]GlcNAc
Procedure, shortened: as §1

[42] = target: Neu5Ac(a2-3)Gal(b1-4)Glc
Procedure, shortened: as §1

[43] = target: Neu5Ac(a2-3)Gal(b1-4)GlcNAc(b1-2)Man(a1-3)[Neu5Ac(a2-3)Gal(b1-4)GlcNAc(b1-2)Man(a1-6)]Man(b1-4)GlcNAc(b1-4)[Fuc(a1-6)]GlcNAc
Procedure, shortened: as §1

[44] = target: Neu5Ac(a2-3)Gal(b1-4)GlcNAc(b1-3)Gal
Procedure, shortened: as §1

[45] = target: Neu5Ac(a2-3)Gal(b1-4)GlcNAc(b1-3)Gal(b1-4)GlcNAc
Procedure, shortened: as §1

[46] = target: Neu5Ac(a2-3)Gal(b1-4)[Fuc(a1-3)]GlcNAc(b1-6)[Neu5Ac(a2-3)Gal(b1-3)]GalNAc
Procedure, shortened: as §1

[47] = target: Neu5Ac(a2-6)Gal(b1-4)GlcNAc(b1-2)[Neu5Ac(a2-6)Gal(b1-4)GlcNAc(b1-4)]Man(a1-3)[GlcNAc(b1-4)][Neu5Ac(a2-6)Gal(b1-4)GlcNAc(b1-4)Man(a1-6)]Man(b1-4)GlcNAc(b1-4)GlcNAc
Procedure, shortened: as §1

[48] = target: Neu5Ac(a2-8)Neu5Ac(a2-8)Neu5Ac(a2-3)[GalNAc(b1-4)]Gal(b1-4)Glc
Procedure, shortened: as §1

[49] = target: Neu5Ac(b2-6)GalNAc
Procedure, shortened: as §1

B1: Cohesin-mDCIR (Macaca mulatta) (protein)
chain: GLDDLDAVRIKVDTVNAKPGDTVRIPVRFSGIPSKGIANCDFVYSYDPNVLEIIEIEPGDIIVDPNPDKSFDTAVYPDRKIIVFLFAEDSGTGAYAITKDGVFATIVAKVKEGAPNGLSVIKFVEVGGFANNDLVEQKTQFFDGGVNVGDTTEPATPTTPVTTPTTTDDLDAASFQKYSQLLEKMTTKDLVHTTLECVKKNMTTEETAWSCCPKNWKPFSSNCYFISTESASWQKSEKDCARMEAHLLVINTREEQDFIFQNLQEESAYFVGLSDPEGQRHWQWVDRTPYNESSTFWHPHEPSDPDERCVVLNFRKTPKRWGWNDVHCIVHQRSVCEMMKIHLHHHHHH
- glycan array binding signal (z-score) [1]: -0.407
- glycan array binding signal (z-score) [2]: -0.151
- glycan array binding signal (z-score) [3]: 0.7
- glycan array binding signal (z-score) [4]: 0.229
- glycan array binding signal (z-score) [5]: 3.96
- glycan array binding signal (z-score) [6]: -0.241
- glycan array binding signal (z-score) [7]: -0.349
- glycan array binding signal (z-score) [8]: -0.101
- glycan array binding signal (z-score) [9]: -0.338
- glycan array binding signal (z-score) [10]: 5.37
- glycan array binding signal (z-score) [11]: 3.27
- glycan array binding signal (z-score) [12]: -0.274
- glycan array binding signal (z-score) [13]: 8.73
- glycan array binding signal (z-score) [14]: -0.246
- glycan array binding signal (z-score) [15]: 6.42
- glycan array binding signal (z-score) [16]: -0.186
- glycan array binding signal (z-score) [17]: -0.363
- glycan array binding signal (z-score) [18]: 3.16
- glycan array binding signal (z-score) [19]: 4.89
- glycan array binding signal (z-score) [20]: -0.388
- glycan array binding signal (z-score) [21]: -0.103
- glycan array binding signal (z-score) [22]: -0.425
- glycan array binding signal (z-score) [23]: 4.39
- glycan array binding signal (z-score) [24]: 5.11
- glycan array binding signal (z-score) [25]: 1.55
- glycan array binding signal (z-score) [26]: 0.096
- glycan array binding signal (z-score) [27]: 0.417
- glycan array binding signal (z-score) [28]: 2.45
- glycan array binding signal (z-score) [29]: 1.26
- glycan array binding signal (z-score) [30]: 0.862
- glycan array binding signal (z-score) [31]: 2.77
- glycan array binding signal (z-score) [32]: -0.436
- glycan array binding signal (z-score) [33]: -0.401
- glycan array binding signal (z-score) [34]: -0.366
- glycan array binding signal (z-score) [35]: -0.313
- glycan array binding signal (z-score) [36]: -0.352
- glycan array binding signal (z-score) [37]: 1.02
- glycan array binding signal (z-score) [38]: -0.438
- glycan array binding signal (z-score) [39]: -0.439
- glycan array binding signal (z-score) [40]: -0.388
- glycan array binding signal (z-score) [41]: -0.418
- glycan array binding signal (z-score) [42]: -0.444
- glycan array binding signal (z-score) [43]: -0.364
- glycan array binding signal (z-score) [44]: -0.377
- glycan array binding signal (z-score) [45]: -0.175
- glycan array binding signal (z-score) [46]: -0.363
- glycan array binding signal (z-score) [47]: -0.257
- glycan array binding signal (z-score) [48]: 0.263
- glycan array binding signal (z-score) [49]: -0.406
